# Hits are enriched below; roughly 19% of the tested compounds scored in any of these assays.
# BCR signal inh – inhibitors of chronic active B-cell receptor signaling. ABC-DLBCL IkBa-CBG/CBR reporter, luminescence ratio, 4 h. Potency, µM (doses to about 46.1 µM), without a hit: top-dose activity change, negative = inhibition, most hits filed as inhibitors. 0.05% of 340,000 active. AID 493014; active = well fitted inhibition curve with a large enough effect in the signal ratio, with a control signal flat, not every such curve was filed as active; inconclusive = small, poorly fitted or top-dose-only effect, or effect the other way, or a change in a side signal; the % refers to the signal ratio;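 note: potency is the fitted concentration of half-maximal effect; plate controls were basal doxycycline-induced cells for no effect and cells given 10 µM MG132 for full effect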
#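 Doxycycline induced both beetle luciferases in TMD8 lymphoma cells; IKK-driven degradation limits the IkappaBalpha-fused green signal, while red luminescence normalises for cell number and nonspecific effects. Compounds tested up to 46 uM, 4 hrs.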
# TDP1 cell CPT – growth inhibition of DT40 Tdp1-/-;hTDP1 cells with camptothecin (screen for TDP1 inhibitors); chicken DT40 Tdp1-/-;hTDP1 cells + 20 nM CPT, ATP luminescence, 48 h; Potency, µM (highest dose often 46.2 µM), without a hit: top-dose activity change, negative = growth inhibition, actives largely listed as inhibitors; 12% of 420,000 active; note: potency is the fitted concentration of half-maximal effect; % is set by controls: 0 for no effect and ±100 for the full control effect; nearly all actives have a fitted effect of over 55% in size
#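 Cell growth measured by CellTiter-Glo luminescence after a minimum 48 h, 37 C compound exposure with 20 nM CPT in Tdp1-knockout DT40 cells stably expressing hTDP1, seeded 400/well; qHTS titration format.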
# IL1B secr inh – blocks inflammasome-driven IL-1 beta release; THP-1 LPS/ATP IL-1B secretion, AlphaLISA, 16 h; stronger effect = lower value; activity change, % at 57.5 µM; 4.7% of 360,000 active; AID 743279; in the data active = activity change below about -50%; inconclusive = mostly about -30% to -49%; note: % is set by controls: 0 for no effect and ±100 for the full control effect
#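 Secreted IL-1B measured by AlphaLISA bead assay after 16 h compound exposure of THP-1 cells; compounds (final up to 57.5 uM) added 1 h before LPS (250 ng/mL) and ATP (1.25 mM) stimulation; lower signal means less secretion.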
# MCF10A rereplic – induces DNA re-replication in MCF 10a normal breast cells | MCF 10A DNA re-replication, Hoechst nuclear intensity, 48 h | Potency, µM (titrated, usually from 46.1 µM), for inactives: at the top dose activity, positive = re-replication, actives largely listed as activators | 2.9% of 350,000 active | AID 624296; note: potency is the fitted concentration of half-maximal effect; % of control where 0% means no effect; nearly all actives have a fitted effect of over 50% in size
# TDP1 cell noCPT – qHTS for Inhibitors of human tyrosyl-DNA phosphodiesterase 1 (TDP1): qHTS in cells in absence of CPT | DT40 Tdp1-/- hTDP1 cells, no CPT, ATP luminescence, 48 h | Potency, µM (highest dose often 46.2 µM), inactives show at the highest dose activity change, negative = growth inhibition, actives largely listed as inhibitors | 15% of 420,000 active | AID 686978, 2013; note: potency is the fitted concentration of half-maximal effect; % is set by controls: 0 for no effect and ±100 for the full control effect; nearly all actives have a fitted effect of over 55% in size
#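 Camptothecin absent (DMSO only). Human TDP1-complemented DT40 knockout cells, 400 cells/well, 37 °C for minimum 48 hr; ATP measured via CellTiter-Glo, 30 min dark incubation, luminescence.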
# SW480 rerep – induces DNA re-replication in SW480 colon adenocarcinoma cells; 1.8% of 340,000 active; SW480 DNA re-replication, Hoechst DNA content imaging, 48 h; Potency, µM (top dose mostly 46.1 µM), for inactives: at the top dose re-replication activation, hits mostly activators; note: potency is the fitted concentration of half-maximal effect; % of control where 0% means no effect; nearly all actives have a fitted effect of over 55% in size
#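 Treated cells incubate 48 hr (37 C, 5% CO2), are stained 40 min with Hoechst, and nuclear fluorescence is enumerated; a rise in nuclei with high DNA signal marks re-replication.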
# * hit, by the source's call; ? = inconclusive; / = no result shown; [ ] = another dose, or the depositor's remark. Unless noted, calls come from the whole dose curve; as a rule, active = well fitted curve in the direction sought with a large enough effect; inconclusive = small, poorly fitted or top-dose-only effect, or another doubt; inactive = no such curve, though single readings can be large; an effect the other way counts as inactive or inconclusive.
SMILES,BCR signal inh,TDP1 cell CPT,IL1B secr inh,MCF10A rereplic,TDP1 cell noCPT,SW480 rerep
O=C(Nc1ccc(C(=O)N2CCOCC2)cc1)c1ccccc1,/,-2%,3,-35%,-7%,9%[9.22 µM]
CN(c1cc2c(c3c1ccn3C)C1CCC2O1)C1CCCCC1 (stereo not given),/,?,26,/,?,/
CCn1ncc(C2=NOC(C(=O)NCc3ccc(Cl)cc3)C2)c1C (stereo not given),?,5.8µM*,55,?,5.8µM*,3.7µM*
CCC1CCCCN1CCCNC(=O)c1cc2c(=O)oc3ccc(C)cc3c2s1 (stereo not given),-3%,?,?,16%,?,110%
[O-][n+]1c(/C=C/c2ccccc2)ccc2ccccc21,?,21µM*,-10,21µM*,16µM*,18µM*
CCC(c1nnnn1Cc1ccc(OC)cc1)N(CCCO)Cc1cc2cc3c(cc2[nH]c1=O)OCO3 (stereo not given),?,?,-4,-1%,?,0%
Cc1ccc(C(=O)N2CCc3ccccc32)cc1[N+](=O)[O-],9%,-1%,28,-1%,-20%,1%
CCCCCC(=O)Nc1nc(C)c(-c2csc(Nc3cc(Cl)ccc3OC)n2)s1,0%,?,15,-12%,18µM*,?
CC(C)(C)c1ccc(S(=O)(=O)N2CCN(CCC#N)CC2)cc1,6%,-11%,-7,0%,-17%,-1%
Cc1ccc2c(c1)-n1c(nc3cc(Cl)ccc3c1=O)C(CC(C)C)NC2=O (stereo not given),-1%,/,/,/,/,/
COc1cccc(/C=C/c2nc(S(=O)(=O)c3ccccc3)c(N(C)C)o2)c1,-8%,?,?,12µM*,?,?
O=C(O)/C=C/c1ccc(S(=O)(=O)NCc2cccnc2)cc1,-3%,?,11,-1%,-5%,-4%
CCc1ccccc1NC(=O)C(=O)NCC(c1cccnc1)N1CCN(c2ccccc2F)CC1 (stereo not given),/,?,/,/,15µM*,/
Cn1c(=O)c2cc(S(=O)(=O)N3CCOCC3)ccc2n(C)c1=O,9%,-20%,-2,-13%,1%,1%
CCN(CC)S(=O)(=O)c1ccc2[nH]cc(C(=O)NCCC3=CCCCC3)c(=O)c2c1,5%,10µM*,?,?,18µM*,2%
COc1ccc(CCNC(=S)N2CCC(C(=O)c3ccc(F)cc3)CC2)cc1OC,0%,?,-13,-1%,?,-15%
CC(NC(=O)/C(C#N)=C/c1ccc(Cl)c([N+](=O)[O-])c1)c1ccccc1 (stereo not given),?,3.7µM*,-98*,?,3.7µM*,-140%
O=P(CCCO)(Cc1ccccc1)Cc1ccccc1,3%,0%,1,-35%,-2%,-22%
CCN(CC)C(=O)[C@@]1(c2ccccc2)C[C@@H]1CN,/,/,/,1%,/,0%
COc1ccc(C(NC(C)=O)c2cc(Cl)c3cccnc3c2O)cc1OC (stereo not given),4%,7.3µM*,116,?,4.6µM*,1.6µM*
C(/CCc1ccccc1)=N\n1cnnc1,5%,-3%,10,2%,-2%,-1%
CCOC(=O)C[C@H]1c2cc(C(F)(F)F)ccc2S(=O)(=O)N1Cc1ccccc1,/,?,34,19%,?,-4%
Cc1ccc2oc(=O)c3cc(C(=O)NCCCN4CCCCCC4)sc3c2c1,10%,?,?,9%,?,?
CCOc1ccccc1CNC(=O)c1nn(C)c2c1CS(=O)(=O)c1ccccc1-2,5%,18µM*,5,?,?,-12%
CC(=O)NCCNC(=O)C1Cc2c(-c3ccc(Cl)cc3)ccnc2O1 (stereo not given),/,-6%,23,/,-1%,/
SMILES,BCR signal inh,TDP1 cell CPT,IL1B secr inh,MCF10A rereplic,TDP1 cell noCPT,SW480 rerep
CC1(C(=O)Nc2ccc3ccccc3c2)CCC(=O)N1CCc1c[nH]c2ccccc12 (stereo not given),/,?,-3,/,?,/
O=C1CN(C(=O)c2ccccc2F)C(c2ccc(F)cc2)c2cc(Br)ccc2N1 (stereo not given),?,7%,-1,25%,-11%,7%
CCc1ccc(NC(=O)c2ccc(F)c(S(=O)(=O)N3CCN(c4cc(C)ccc4C)CC3)c2)cc1,12%,?,/,/,?,/
O=C(c1ccc(Cl)cc1)C1CCCN(Cc2ccc(Oc3ncccn3)cc2)C1 (stereo not given),?,?,-3,?,-85%,?
CCc1ccc(CN(C(=O)c2oc3ccccc3c2C)C2CCS(=O)(=O)C2)cc1 (stereo not given),3%,?,-27,0%,18µM*,5%
COc1ccc(-c2nc(SCC(=O)Nc3ccc4c(c3)OCCO4)c(-c3ccc(C)cc3)[nH]2)cc1OC,/,?,/,/,18µM*,/
Cc1c(N)cc[n+](CC(=O)c2ccccc2)c1C,?,21µM*,-70*,-14%,21µM*,?
Cc1nn(S(=O)(=O)c2ccc(C(C)(C)C)cc2)c(C)c1S(=O)(=O)N1CCC(C)CC1,/,-10%,/,/,-2%,/
COC(=O)[C@]12CCCCC=C1N(CCc1ccc(OC)c(OC)c1)C(=O)[C@H](CC(=O)NCCc1ccccc1OC)C2,/,?,?,/,18µM*,/
COc1ccccc1NC(=O)Cn1c(=O)c(CNc2ccccc2)cc2cc(OC)c(OC)cc21,/,5.2µM*,/,/,6.5µM*,/
